Percent Effect data for eleven compounds are collected here from ChEMBL document CHEMBL3988442, “University of Dundee, Small-Polar-MMV Screening Library” (2021).

What all share (parameters): scale not given: direction of the effect not stated beside the values
The target of test [1] is Protein translocase subunit SecA (Escherichia coli (strain K12)) (UniProt P10408). Briefly: Assay to Identify E. coli SecA ATPase Inhibitors. Format: functional. The settings on record: 30 µM.
Test [2] deals with T1, Ubiquitin-activating enzyme e1, putative (Leishmania donovani (strain BPK282A1)) (UniProt E9BSI1).
T1 sequence (whole entry): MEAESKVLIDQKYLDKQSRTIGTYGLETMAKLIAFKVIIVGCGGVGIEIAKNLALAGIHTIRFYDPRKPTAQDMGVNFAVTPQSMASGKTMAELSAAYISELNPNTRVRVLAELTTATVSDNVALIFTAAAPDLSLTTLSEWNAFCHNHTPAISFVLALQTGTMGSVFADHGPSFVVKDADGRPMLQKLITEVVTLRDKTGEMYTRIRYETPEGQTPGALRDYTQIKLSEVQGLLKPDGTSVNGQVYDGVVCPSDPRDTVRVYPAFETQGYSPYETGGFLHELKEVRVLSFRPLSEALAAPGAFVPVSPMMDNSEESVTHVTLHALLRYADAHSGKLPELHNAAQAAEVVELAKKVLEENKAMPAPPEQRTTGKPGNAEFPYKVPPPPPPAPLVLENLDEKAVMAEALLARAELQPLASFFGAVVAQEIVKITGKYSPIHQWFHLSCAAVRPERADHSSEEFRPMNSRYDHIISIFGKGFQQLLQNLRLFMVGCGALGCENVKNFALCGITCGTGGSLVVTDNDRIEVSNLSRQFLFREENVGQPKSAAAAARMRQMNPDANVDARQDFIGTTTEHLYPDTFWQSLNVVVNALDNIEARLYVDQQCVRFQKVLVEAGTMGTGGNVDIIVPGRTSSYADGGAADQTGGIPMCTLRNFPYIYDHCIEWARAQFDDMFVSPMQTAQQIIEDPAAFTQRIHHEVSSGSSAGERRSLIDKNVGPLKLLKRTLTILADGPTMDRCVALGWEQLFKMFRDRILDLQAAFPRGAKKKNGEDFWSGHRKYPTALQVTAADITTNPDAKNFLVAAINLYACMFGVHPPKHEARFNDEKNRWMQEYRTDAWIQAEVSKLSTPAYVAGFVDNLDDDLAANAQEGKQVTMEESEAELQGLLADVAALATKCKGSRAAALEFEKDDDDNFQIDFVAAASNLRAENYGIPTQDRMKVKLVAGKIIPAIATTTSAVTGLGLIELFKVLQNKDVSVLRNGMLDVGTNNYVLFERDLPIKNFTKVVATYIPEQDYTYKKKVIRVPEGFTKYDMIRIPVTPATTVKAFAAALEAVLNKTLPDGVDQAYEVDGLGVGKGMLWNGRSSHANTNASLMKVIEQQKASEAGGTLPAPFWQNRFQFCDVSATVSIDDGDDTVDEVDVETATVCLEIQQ
Briefly: Leishmania donovani Ubiquitin Activating Enzyme (LdE1). Format: functional. To be noted: 30 µM.

Test [3] deals with AMP-activated protein kinase, AMPK (Homo sapiens) (UniProt P54646+O43741+P54619+Q9UGJ0+Q9Y478+Q13131+Q9UGI9). Nature of the test: AMP-dependent Kinase enzyme assay. An in vitro enzyme assay that detects ADP turnover that is directly proportional to AMPK activity. This uses naive AMPK that is activated during the assay with MK-8722. The settings on record: 30 µM. Format: functional.

The target in test [4] is Sialic acid-binding Ig-like lectin 9 (Homo sapiens) (UniProt Q9Y336). Briefly: Hs-Siglec9 ALPHAscreen SOP 20170721. To be noted: 10 µM.
Sialic acid-binding Ig-like lectin 9 (Homo sapiens), sequence (Q9Y336 whole entry): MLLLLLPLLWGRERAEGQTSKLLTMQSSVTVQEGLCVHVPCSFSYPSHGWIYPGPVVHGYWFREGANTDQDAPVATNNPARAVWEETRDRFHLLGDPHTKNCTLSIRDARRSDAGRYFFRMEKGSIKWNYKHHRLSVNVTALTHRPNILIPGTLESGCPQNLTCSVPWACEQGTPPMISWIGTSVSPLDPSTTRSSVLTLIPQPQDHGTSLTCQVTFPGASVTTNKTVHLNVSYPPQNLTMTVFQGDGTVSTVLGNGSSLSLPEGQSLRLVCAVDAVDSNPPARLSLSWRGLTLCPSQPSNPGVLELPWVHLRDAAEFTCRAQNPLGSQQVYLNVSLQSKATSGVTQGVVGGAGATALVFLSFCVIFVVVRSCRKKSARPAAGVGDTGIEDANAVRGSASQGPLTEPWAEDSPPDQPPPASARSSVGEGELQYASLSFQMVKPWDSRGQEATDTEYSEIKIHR
A further test concerns Trypanosoma cruzi. Briefly: Trypanosoma cruzi phosphomannomutase and mannose-1-phosphate guanylyltransferase assay. It is filed as functional. The settings on record: 10 µM.
In test [5] the target is T2, Arginase-2, mitochondrial (Homo sapiens) (UniProt P78540).
T2 sequence (whole entry): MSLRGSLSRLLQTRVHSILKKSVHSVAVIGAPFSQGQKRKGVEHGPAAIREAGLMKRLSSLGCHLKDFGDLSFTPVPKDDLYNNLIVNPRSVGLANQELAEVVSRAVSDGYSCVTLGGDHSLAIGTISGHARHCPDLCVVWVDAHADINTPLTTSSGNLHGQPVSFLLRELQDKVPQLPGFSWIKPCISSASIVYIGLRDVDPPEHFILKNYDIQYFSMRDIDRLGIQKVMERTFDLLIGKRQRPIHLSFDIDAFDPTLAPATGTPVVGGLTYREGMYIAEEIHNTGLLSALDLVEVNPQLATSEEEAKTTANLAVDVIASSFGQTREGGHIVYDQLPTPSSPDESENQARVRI
Briefly: in vitro enzyme assay to detect the production of urea directly proportional to the activity of Arginase II. Note: in the data most compounds retested in dose-response had high values. Format: functional. The settings on record: 33.3 µM.

The target in test [6] is T3, Proteasome subunit beta (Trypanosoma cruzi) (UniProt O96673).
T3 sequence (whole entry): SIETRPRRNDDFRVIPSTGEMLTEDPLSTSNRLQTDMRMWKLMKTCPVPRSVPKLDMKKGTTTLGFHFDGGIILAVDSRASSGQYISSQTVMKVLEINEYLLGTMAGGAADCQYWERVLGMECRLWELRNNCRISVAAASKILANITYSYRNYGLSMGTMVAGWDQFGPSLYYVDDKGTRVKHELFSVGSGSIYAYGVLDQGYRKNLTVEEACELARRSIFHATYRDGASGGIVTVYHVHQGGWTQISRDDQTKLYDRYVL
Nature of the test: Trypanosoma cruzi proteasome chymotrypsin-like activity (TcProtChymo) assay. Note: in the data most compounds retested in dose-response had high values. It is filed as functional. The settings on record: 9.37 µM.

The species named for a further test is Homo sapiens. Briefly: To identify inhibition of the IFN signalling (Jak-Stat) pathway via expression of an eGFP reporter gene under the control of an IFN-stimulated response element (ISRE) containing MxA promoter. Format: functional. To be noted: 30 µM. For orientation: A reporter such as luciferase makes a cellular process visible.
Test [7] concerns the target T4, Tyrosyl-tRNA synthetase, putative (Trypanosoma cruzi (strain CL Brener)) (UniProt Q4DSP6).
T4 sequence (whole entry): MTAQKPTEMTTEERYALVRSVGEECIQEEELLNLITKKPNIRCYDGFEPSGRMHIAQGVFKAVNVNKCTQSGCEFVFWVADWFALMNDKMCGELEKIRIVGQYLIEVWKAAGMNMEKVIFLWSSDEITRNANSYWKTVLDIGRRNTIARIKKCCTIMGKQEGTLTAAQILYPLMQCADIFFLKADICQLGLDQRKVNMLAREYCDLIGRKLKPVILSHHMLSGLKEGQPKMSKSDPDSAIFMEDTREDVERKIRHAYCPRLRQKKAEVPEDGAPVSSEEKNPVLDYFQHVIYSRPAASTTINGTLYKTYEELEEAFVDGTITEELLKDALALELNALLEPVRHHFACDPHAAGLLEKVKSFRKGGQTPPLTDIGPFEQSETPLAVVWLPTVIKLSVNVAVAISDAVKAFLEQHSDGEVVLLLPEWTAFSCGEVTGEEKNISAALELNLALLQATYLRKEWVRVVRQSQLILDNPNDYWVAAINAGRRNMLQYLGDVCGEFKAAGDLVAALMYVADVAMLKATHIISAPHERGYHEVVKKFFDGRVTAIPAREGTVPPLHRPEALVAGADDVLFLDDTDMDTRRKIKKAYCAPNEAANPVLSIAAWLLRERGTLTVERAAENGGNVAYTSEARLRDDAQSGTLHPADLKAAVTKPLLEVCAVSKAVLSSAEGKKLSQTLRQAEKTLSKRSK
Nature of the test: Trypanosoma cruzi tyrosyl tRNA synthetase (TcYRS) _High Tyrosine SOP. Note: in the data most compounds retested in dose-response had high values. Format: functional. To be noted: 30 µM.

Test [8] concerns the target T4, Tyrosyl-tRNA synthetase, putative (Trypanosoma cruzi (strain CL Brener)). Briefly: Trypanosoma cruzi tyrosyl tRNA synthetase (TcYRS) SOP. It is filed as functional. The settings on record: 30 µM.
For test [9], the target named is Chromo domain-containing protein 1 (Saccharomyces cerevisiae (strain ATCC 204508 / S288c) (Baker's yeast)) (UniProt P32657). Briefly: ScCHD-1 Enzyme Inhibition Assay. Note: in the data most compounds retested in dose-response had high values. Format: functional. To be noted: 30 µM.
Chromo domain-containing protein 1 (Saccharomyces cerevisiae (strain ATCC 204508 / S288c) (Baker's yeast)), sequence (P32657 whole entry, the tested form may be a part): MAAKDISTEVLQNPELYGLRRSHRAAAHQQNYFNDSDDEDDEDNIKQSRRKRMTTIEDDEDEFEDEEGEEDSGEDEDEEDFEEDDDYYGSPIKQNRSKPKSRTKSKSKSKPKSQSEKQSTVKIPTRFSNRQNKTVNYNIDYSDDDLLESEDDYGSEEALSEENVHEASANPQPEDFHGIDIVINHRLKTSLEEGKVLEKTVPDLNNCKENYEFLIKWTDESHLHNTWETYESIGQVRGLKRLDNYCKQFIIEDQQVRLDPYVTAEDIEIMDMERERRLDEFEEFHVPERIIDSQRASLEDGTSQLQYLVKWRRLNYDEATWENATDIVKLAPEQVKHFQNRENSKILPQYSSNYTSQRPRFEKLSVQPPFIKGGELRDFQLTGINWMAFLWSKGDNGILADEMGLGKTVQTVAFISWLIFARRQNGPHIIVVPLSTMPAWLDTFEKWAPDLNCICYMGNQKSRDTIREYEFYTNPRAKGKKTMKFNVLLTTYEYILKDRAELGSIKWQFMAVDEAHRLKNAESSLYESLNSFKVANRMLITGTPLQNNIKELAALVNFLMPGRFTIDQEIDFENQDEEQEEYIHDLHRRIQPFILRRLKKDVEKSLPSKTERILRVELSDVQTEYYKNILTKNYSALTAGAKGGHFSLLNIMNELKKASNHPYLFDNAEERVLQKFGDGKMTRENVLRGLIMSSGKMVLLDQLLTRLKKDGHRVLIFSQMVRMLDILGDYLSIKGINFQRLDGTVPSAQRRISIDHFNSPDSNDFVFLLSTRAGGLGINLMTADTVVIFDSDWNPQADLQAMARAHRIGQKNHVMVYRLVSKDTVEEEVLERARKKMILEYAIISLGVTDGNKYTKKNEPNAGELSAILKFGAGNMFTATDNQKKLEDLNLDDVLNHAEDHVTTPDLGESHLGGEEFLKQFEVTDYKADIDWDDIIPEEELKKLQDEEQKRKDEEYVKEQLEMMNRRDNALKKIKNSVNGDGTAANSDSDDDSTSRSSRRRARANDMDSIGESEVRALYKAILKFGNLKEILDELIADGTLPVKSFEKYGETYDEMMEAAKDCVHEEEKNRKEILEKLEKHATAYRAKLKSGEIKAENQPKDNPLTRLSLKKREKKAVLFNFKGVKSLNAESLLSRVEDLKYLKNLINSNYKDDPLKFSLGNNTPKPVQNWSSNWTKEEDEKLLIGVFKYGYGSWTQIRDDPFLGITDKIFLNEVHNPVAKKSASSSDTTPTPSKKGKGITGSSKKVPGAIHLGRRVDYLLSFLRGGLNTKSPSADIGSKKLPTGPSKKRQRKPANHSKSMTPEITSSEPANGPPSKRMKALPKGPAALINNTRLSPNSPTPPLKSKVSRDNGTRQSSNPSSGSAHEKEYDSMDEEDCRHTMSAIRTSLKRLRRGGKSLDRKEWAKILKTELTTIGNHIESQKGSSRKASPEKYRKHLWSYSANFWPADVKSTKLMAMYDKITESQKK

For some of these results: Measured potencies and affinities stand elsewhere.

Protein translocase subunit SecA (Escherichia coli (strain K12)), sequence (P10408 whole entry): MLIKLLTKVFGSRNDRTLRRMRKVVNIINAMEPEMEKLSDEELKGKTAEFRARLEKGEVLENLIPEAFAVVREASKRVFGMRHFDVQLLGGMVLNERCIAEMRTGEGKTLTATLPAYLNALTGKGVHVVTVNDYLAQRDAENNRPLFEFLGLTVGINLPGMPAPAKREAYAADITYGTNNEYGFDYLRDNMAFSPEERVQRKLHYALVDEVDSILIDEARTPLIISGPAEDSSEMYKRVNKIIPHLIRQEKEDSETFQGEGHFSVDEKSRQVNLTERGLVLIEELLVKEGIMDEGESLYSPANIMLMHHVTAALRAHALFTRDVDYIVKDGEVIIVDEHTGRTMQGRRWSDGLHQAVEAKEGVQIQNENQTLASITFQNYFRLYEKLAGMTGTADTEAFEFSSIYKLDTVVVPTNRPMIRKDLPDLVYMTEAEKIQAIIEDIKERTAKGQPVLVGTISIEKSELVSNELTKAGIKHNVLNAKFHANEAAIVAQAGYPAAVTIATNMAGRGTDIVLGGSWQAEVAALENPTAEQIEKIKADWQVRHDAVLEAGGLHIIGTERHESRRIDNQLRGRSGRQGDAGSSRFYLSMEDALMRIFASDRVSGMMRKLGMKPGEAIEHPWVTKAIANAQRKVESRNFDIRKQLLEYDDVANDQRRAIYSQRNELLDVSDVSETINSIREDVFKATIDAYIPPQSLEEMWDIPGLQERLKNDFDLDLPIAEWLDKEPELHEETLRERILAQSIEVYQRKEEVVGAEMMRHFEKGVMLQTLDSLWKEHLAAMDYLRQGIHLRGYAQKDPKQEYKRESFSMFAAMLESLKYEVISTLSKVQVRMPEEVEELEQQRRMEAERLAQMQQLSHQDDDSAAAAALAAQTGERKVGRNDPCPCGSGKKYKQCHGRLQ

For `O=C(c1cscn1)N1CCC2(CCN(Cc3nccs3)C2)CC1`, the Percent Effect in test [1] is -1.95%; in [2], 2.7%; in test [3], 2.22%; in [4], 3.97%; with Trypanosoma cruzi, 0.293%; in test [5] it was -6.05%. The Percent Effect in [6] is 16.4%; in the test filed under Homo sapiens it was -17.2%; in [7] it was 1.08%; in [8], 5.13%; in test [9] it was 5.03%.

For the compound `Cc1nn(C)c(C)c1C1CCCN1Cc1nc(C)c2ccccc2n1` (stereo unspecified), the Percent Effect in [1] was -3.55%; in [2], 3.8%; in [3] it was 1.88%; in [4], -0.0747%; in the test on Trypanosoma cruzi it was 1.74%; in test [5], 1.94%. The Percent Effect in [6] is 2.06%; in the test listed under Homo sapiens, -6.74%; in test [7], 20.8%; in [8], 25.3%; in [9], -22.5%.

On to `CCC1CCCCCN1C(=O)c1nnc2ccccc2c1N` (stereo unspecified), for which the Percent Effect in test [1] was -4.89%; in test [2] it was 2.63%; in test [3], 3.98%; in test [4] it was -3.48%; in the test with Trypanosoma cruzi, -2.82%; in test [5], 0%. Moreover, the Percent Effect in test [6] is 9.11%; in the test listed under Homo sapiens, 7.13%; in test [7] it was 0%; in test [8], 2.6%; in test [9] it was -1.43%.

`O=C(c1ccoc1)N1CCC2(CC1)C(=O)Nc1ccccc12`: the Percent Effect is -2.34% in [1]; 16.2% in [2]; -9.89% in test [3]; 3.61% in test [4]; 2.44% with Trypanosoma cruzi; 6.2% in [5]. Further, the Percent Effect in test [6] is 5.06%; in the test listed under Homo sapiens, 37.9%; in [7], 8.6%; in test [8], 18.5%; in [9], -8.75%.

As to `COCCN1CC[C@@H]2O[C@@H](COCC(=O)N3CCCC3)CC[C@@H]21`, the Percent Effect is -3.65% in test [1]; 5.48% in [2]; -6.36% in test [3]; 2.85% in [4]; 7.94% with Trypanosoma cruzi; -3.99% in test [5]. Further, the Percent Effect in test [6] was 3.85%; in the test filed under Homo sapiens it was -31.2%; in [7], 7.29%; in test [8], 13.6%; in test [9] it was -5.05%.

Regarding `CN1CCCC1CNC(=O)CCCOCc1ccccc1` (stereo unspecified), the Percent Effect was -4.32% in test [1]; 2.63% in test [2]; 1.84% in test [3]; 9.93% in test [4]; 2.44% in the test on Trypanosoma cruzi; 2.3% in test [5]. For the same compound, the Percent Effect in [6] is -4.01%; in the test filed under Homo sapiens, -1.82%; in test [7], 5.39%; in [8], 7.32%; in test [9], 6%.

For the compound `CN1CCCN(C(=O)c2ccc3c(c2)nc(N2CCOCC2)n3C)CC1`, the Percent Effect in test [1] is -0.416%; in test [2], 4.17%; in test [3], -3.77%; in [4], -0.695%; with Trypanosoma cruzi, -3.6%; in test [5] it was -0.883%. In addition, the Percent Effect is 18.2% in test [6]; 21.6% in the test listed under Homo sapiens; 2.1% in [7]; 2.56% in [8]; -1.63% in test [9].

As to `CN1CCN(c2ncccc2CNc2ncccc2C#N)CC1`, the Percent Effect in test [1] is -5.21%; in test [2], 8.11%; in [3], -1.66%; in [4], 20.8%; in the test with Trypanosoma cruzi it was -2.44%; in [5] it was 3.72%. Further, the Percent Effect in test [6] is 3.86%; in the test filed under Homo sapiens, -10.1%; in test [7] it was 4.3%; in test [8], 13.6%; in test [9], -4.55%.

Regarding `NC(=O)C1CCN(C(=O)c2cccc(CN3CCOCC3)c2)CC1`, the Percent Effect in test [1] is -0.727%; in test [2] it was 6.94%; in test [3] it was 4.41%; in test [4], 25.6%; in the test on Trypanosoma cruzi, 4.57%; in test [5] it was 2.21%. In addition, the Percent Effect in test [6] is 0.702%; in the test listed under Homo sapiens, -3.07%; in [7], 1.05%; in test [8], 0%; in test [9], 79%.

For `Cc1ncnc2c1CCN(Cc1ccc3c(c1)OCO3)CC2`, the Percent Effect in [1] was -2.54%; in [2], 13.7%; in test [3], -1.53%; in test [4] it was 8.83%; with Trypanosoma cruzi, 3.97%; in test [5] it was 1.2%. For the same compound, the Percent Effect was 6.08% in test [6]; -10.2% in the test filed under Homo sapiens; 3.12% in [7]; 11.1% in test [8]; -2.7% in [9].

Turning to `COc1ccc(Br)c(C(=O)NCC2CCN(C(=O)c3ccoc3)CC2)c1`, the Percent Effect in [1] is -6.69%; in test [2], 5.48%; in test [3], 7.36%; in test [4], -0.134%; in the test on Trypanosoma cruzi, 0.783%; in test [5], 3.18%. In addition, the Percent Effect in test [6] was 12.4%; in the test filed under Homo sapiens, 7.16%; in test [7] it was 5.38%; in test [8] it was 17.5%; in test [9] it was -6.16%.
